# Sm TGR inh = qHTS Assay for the Inhibitors of Schistosoma Mansoni Peroxiredoxins. purified TGR, DTNB reduction, TNB absorbance 405 nm. Potency, µM (highest dose often 114 µM), for the others: top-dose activity change, negative = inhibition, actives largely listed as inhibitors. actives 3% (n = 360,000); active = well fitted inhibition curve with a large enough effect; inconclusive = small, poorly fitted or top-dose-only effect; inactive = no such curve, though single readings can be large or run the other way; note: potency is the fitted concentration of half-maximal effect; % is set by controls: 0 for no effect and ±100 for the full control effect; nearly all actives have a fitted effect of over 60% in size
#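 Kinetic colorimetric format: TGR-catalysed, NADPH-driven DTNB reduction monitored via TNB absorbance. Enzyme dispensed at 20 nM; compound exposure 15 min at room temperature before reaction start.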
# FMDV antiviral = High Throughput Screening for Foot and Mouth Disease Virus Antivirals; FMDV antiviral cell-based qHTS; Potency, µM (top dose mostly 57.9 µM), inactives show at the top dose activity change, negative = inhibition, usual class: inhibitors; actives 1.2% (n = 410,000); AID 1159524, 2015; calls by dose curve; tested in HEK293T cells; note: read-out not given here; potency is the fitted concentration of half-maximal effect; % is set by controls: 0 for no effect and ±100 for the full control effect; nearly all actives have a fitted effect of over 45% in size
# Cycloheximide cs = Cycloheximide Counterscreen for Small Molecule Inhibitors of Shiga Toxin. cell reporter, cycloheximide protein synthesis inhibition counterscreen. max response, %. actives 12% (n = 300,000). AID 2314, 2010; in the data active = max response mostly above about 13%, no sharp cut-off; inactive = mostly below about 14%; note: read at 38.3 µM for the half of the compounds with a filed dose; 0% is about no effect
# Shiga inhibitor = A qHTS for Small Molecule Inhibitors of Shiga Toxin. Vero cells, Shiga toxin protein synthesis inhibition reporter. inhibition, % at 38.7 µM. actives 9.2% (n = 290,000). AID 2315, 2010; in the data active = inhibition mostly above about 28%, no sharp cut-off; inactive = mostly below about 43%; note: 0% is about no effect
# * hit, by the source's call; ? = inconclusive; . = no result shown. Only some compounds are listed: those with a hit (about 12% of all), similar ones and a draw of the others.
SMILES,Sm TGR inh,FMDV antiviral,Cycloheximide cs,Shiga inhibitor
Cc1cc(N=Nc2c(O)c3ccccc3[nH]c2=O)ccc1N=Nc1ccc(C(=O)N(C)C)cc1,8.4%,13.4%,28.1,29.0
COc1ccc(N=CC2=C(O)CCCC2=O)cc1,-12.1%,28.5%,37.2*,76.4*
COc1ccc(-n2cnc3sc4c(c3c2=O)CCCC4)cc1,0.1%,7.0%,24.6,71.5*
CS(=O)(=O)N(CC(=O)Nc1ccc2c(c1)OCO2)Cc1ccccc1,-6.7%,.,12.7*,28.0
CC(=O)Nc1c2sscc-2n(C)c1=O,.,.,47.3*,35.6*
Cc1ccnc(SCC(=O)c2ccc(Br)s2)n1,26.5%,0.0%,35.8*,36.7
O=C1C2C3C=CC(C2C(=O)N1c1ccc(O)cc1)C1C2C(=O)N(c4ccc(O)cc4)C(=O)C2C31 (stereo not given),50.1µM*,14.6%,-3.4,1.7
CN(C)c1ccc(NC(=O)Cn2nnc3sc4c(c3c2=O)CCC(C(C)(C)C)C4)cc1 (stereo not given),-7.8%,-0.5%,.,.
Cc1c(C(=O)Nc2ccc(F)cc2)oc2ccc(S(=O)(=O)N3CCC4(CC3)OCCO4)cc12,6.5%,22.4µM*,-0.7,23.9
CCCC(=O)c1ccc(N2CCCC2)c(F)c1,?,52.1%,36.9*,76.1*
COc1ccccc1CNc1nccn(-c2ccccc2)c1=O,-2.1%,26.6%,.,.
O=[N+]([O-])c1cccc(-c2cnc3ccccc3n2)c1,-17.8%,0.0%,24.1*,63.3*
CC1CC=CC2C1C(=O)N(Cc1ccccc1)C2c1ccc(F)c(-c2ccc(N(C)C)cc2)c1 (stereo not given),.,.,13.3,-0.2
Cc1ccc(OCC(=O)N/N=C\c2ccc(C)o2)c(C)c1,-7.5%,11.7%,5.5,-12.1
Cc1cc(C)c(C#N)c(SCC(=O)C2CC2)n1,-5.4%,25.3%,24.0*,43.2*
S=C1NNC2(NN1)C1CC3CC(C1)CC2C3,-1.1%,4.0%,31.7*,44.7*
CC(=O)Nc1ccc(N2CCCCC2)cc1,-18.8%,.,11.5,23.8
Cc1ccc(C(=O)COC(=O)C2CCC2)cc1,10.6%,53.1%,36.5*,48.4*
Cc1ccc(NC(=O)C(=O)NCC(c2cccnc2)N2CCN(C)CC2)cc1C (stereo not given),-3.6%,-5.5%,.,.
Cc1ccc2nc(N(CCN(C)C)C(=O)c3ccc4c(c3)OCCO4)sc2c1,-4.9%,11.8%,34.7*,64.1
COCCCNC(=O)CCCCn1c(=O)c2ccccc2n(CC(=O)Nc2ccc(C)cc2C)c1=O,-10.2%,-0.5%,.,.
CC(C)(C)c1ccc(C(=O)Nc2ccc(C=C(C#N)C#N)cc2)cc1,3.16µM*,-10.7%,72.0*,153.6*
CC1(C)CC(=O)C(C=NCCN2CCNCC2)=C(O)C1,.,-23.2%,-6.7,-12.2
CCOc1ccc(CCNC(=O)c2ccc3c(c2)c(C)c(C)n3Cc2ccccc2)cc1OCC,8.5%,-18.5%,.,.
CCCOc1ccc(CNC(=O)c2cc3ccccn3n2)cc1,11.6%,27.6%,.,.
SMILES,Sm TGR inh,FMDV antiviral,Cycloheximide cs,Shiga inhibitor
COc1ccc(Cl)cc1NC(=O)Cn1c(=O)n(Cc2ccco2)c(=O)c2cccnc21,-15.0%,0.0%,.,.
Cc1ccc(N(CC(=O)Nc2ccc3c(c2)OCCO3)S(C)(=O)=O)cc1,1.9%,31.3%,54.0*,59.7*
Cc1ccc(S(=O)(=O)n2nc(-c3ccco3)nc2NCc2ccccc2Cl)cc1,-6.7%,71.5%,.,.
CC(C)CC1NC(=O)N(CC(=O)c2ccc3c(c2)OCCO3)C1=O (stereo not given),41.7%,32.9%,34.3*,134.8*
COc1ccc2c(c1)c1c(c(=O)n(-c3cc(Cl)ccc3C)c(=O)n1Cc1ccc(F)cc1)n2C,0.3%,-3.2%,.,.
COC(=O)c1ccc(CN2CCC3(CCC(CNC(=O)c4ccco4)O3)CC2)cc1 (stereo not given),.,2.9%,.,.
COc1cccc(-c2ccc3ncnc(NCCN4CCOCC4)c3c2)c1,.,3.6%,.,.
CCN(Cc1ccccc1)C(=O)Cn1cc(S(=O)(=O)Cc2cccc(Cl)c2)c2ccccc21,4.3%,23.8%,.,.
CCOc1ccc(N(C)S(=O)(=O)c2c(C(=O)N3CCC(C)CC3)c(C)n(C)c2C)cc1,1.6%,11.8%,.,.
O=C(Nc1ccc2c(c1)C(=O)OC2)c1ccc(Cl)cc1Cl,4.7%,32.5%,16.0,10.1
CCc1cccc(NC(=O)Cn2c(=O)n(CCc3ccc(OC)c(OC)c3)c(=O)c3ccccc32)c1,1.2%,15.1%,.,.
Cc1ccc(NC(=O)CSc2nc3ccc(NC(=O)c4cccc(Cl)c4)cc3s2)c(C)c1,-6.6%,-10.9%,.,.
COC(=O)c1c(C)[nH]c(C(=O)/C=C/c2ccccc2Cl)c1C,10.0%,19.8%,60.6*,104.7*

# Screening data deposited in PubChem BioAssay by National Center for Advancing Translational Sciences (NCATS).
